Entries with a potency or affinity are not part of this list. The source made the active and inactive calls. The rule behind the calls is not given here.

Sequence of CAAX prenyl protease 2 (Homo sapiens) (Q9Y256 whole entry, looked up): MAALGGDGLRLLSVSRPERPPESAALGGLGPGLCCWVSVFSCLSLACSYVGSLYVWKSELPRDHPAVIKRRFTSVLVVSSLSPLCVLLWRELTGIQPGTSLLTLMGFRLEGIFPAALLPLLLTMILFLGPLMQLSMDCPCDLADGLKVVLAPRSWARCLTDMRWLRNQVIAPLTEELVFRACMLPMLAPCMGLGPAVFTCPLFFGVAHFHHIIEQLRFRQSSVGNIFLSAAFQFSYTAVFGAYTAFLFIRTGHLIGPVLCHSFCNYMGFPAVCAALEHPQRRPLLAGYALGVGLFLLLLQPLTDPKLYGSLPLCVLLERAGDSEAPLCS

The experiment concerns the target CAAX prenyl protease 2 (Homo sapiens) (UniProt Q9Y256). Put plainly: human Rce1 protease inhibitors, dose response, biochemical, yeast membranes, quenched-peptide fluorescence, cherry-pick (AID 588849). The conditions noted are these: yeast membrane fractions expressing human Rce1, quenched-peptide fluorescence, 4 h; series mostly up to 10 µM.
Turning to `C/C(CC1(O)C(=O)Nc2ccccc21)=N\O` (centres undefined), the compound was called inactive.

In the case of `CC(C)[C@H](NC(=O)OCc1ccccc1)C(=O)OCC(=O)Nc1c(F)cccc1F`, the call was inactive.

With `O=C(C(Cc1ccccc1)N1C(=O)c2ccccc2C1=O)N1c2ccccc2CCc2ccccc21` (centres undefined), the compound was classed as inactive.

In the case of `Cc1ccc(N=Cc2c(O)n(C)c(=O)n(C)c2=O)nc1`, the result was inactive.

With `O=c1c(-c2ccccc2)c(O)c2ccccc2n1-c1ccccc1`, the call was inactive.

Regarding `COc1ccc(OC)c(/C=N/NC(=O)Cn2ccnc2C)c1`, the outcome was inactive.

In the case of `Nc1nnnn1/N=C/c1ccccc1OCc1ccc(Cl)cc1Cl`, the compound was classed as inactive.

With `Cn1c(CCNS(=O)(=O)c2ccccc2)nnc1SCc1cccnc1`, the outcome was inactive.

Consider `CN1CCN(C(=S)NC(=O)c2ccccc2Cl)CC1`, for which the compound was classed as inactive.

Regarding `Cc1cc(N2CCOCC2)n2cc(-c3ccccc3)nc2n1`, the compound was called inactive.

In the case of `CCOc1ccc(-c2c(C(=O)N/N=C/c3cccs3)nnn2-c2nonc2N)cc1`, the outcome was inactive.

With `O=C(C1CCC(=O)N(C2CC2)C1)N1CCN(c2ccccc2Cl)CC1` (centres undefined), the call was inactive.

For the compound `O=C(NCCc1c[nH]c2ccccc12)OCCSS(=O)(=O)O`, the result was inactive.

Turning to `O=S(=O)(CC(CN1CCOCC1)N1CCOCC1)c1ccccc1` (centres undefined), the call was inactive.

Regarding `COC(=O)/C=c1\[nH]c2nnc(C)n2c1=O`, the compound was called inactive.

For the compound `COC(=O)c1ccccc1NC(=O)NCc1cccnc1`, the call was inactive.

In the case of `CCN(CC)CCN(C(=O)c1ccc2ccccc2c1)c1nc2cc3c(cc2s1)OCO3`, the outcome was inactive.

As for `CC1(c2ccc(OCC#N)cc2)C=C(c2ccc(OCC#N)cc2)n2nc(C(F)(F)F)nc2N1` (centres undefined), the compound was classed as inactive.

For the compound `Oc1c(N=NC(=S)Nc2ccccc2F)c2ccccc2n1Cc1ccccc1Cl`, the compound was classed as inactive.

`OC1CCN(C(c2ccc3ncccc3c2)c2nnnn2C2CCCCC2)CC1` (centres undefined): the compound was called inactive.

As for `CCS(=O)(=O)Nc1c(C(=O)O)[nH]c2ccccc12`, the outcome was inactive.

Turning to `COc1ccc(S(=O)(=O)NCC2CCCO2)cc1NC(=O)c1ccccc1F` (centres undefined), the result was inactive.

On to `COc1ccccc1/C=C/C=N/NC(=O)CN1CCN(S(=O)(=O)c2ccc(C)cc2)CC1`, for which the compound was classed as inactive.

For the compound `CCCOc1ccc(-c2c(C(=O)N/N=C/c3cccs3)nnn2-c2nonc2N)cc1`, the compound was called inactive.

For `Cc1cc2nn(-c3cccc4ccccc34)nc2cc1NC(=O)c1cccs1`, the result was inactive.

As for `CC1=CC2=NC(=O)CC(C)(C(=O)N(CC(=O)NC3CCCC3)Cc3ccccc3)N2C=C1` (centres undefined), the outcome was inactive.

Take `CC1(c2nnc(-c3cccc(Cl)c3)o2)CC(c2cccc(F)c2)=NO1` (centres undefined): the call was inactive.

With `CCc1cc(=O)oc2c3c(cc(OCC(=O)NCCCC(=O)O)c12)OC(C)(C)CC3`, the call was inactive.

On to `Cc1ccc(-c2nc(SCC(=O)N(C)C3CCS(=O)(=O)C3)[nH]c2-c2ccc(C)cc2)cc1` (centres undefined), for which the result was inactive.

For `Cc1c(C)c2ccc(OC(C)C(=O)NCCCN3CCOCC3)c(C)c2oc1=O` (centres undefined), the result was inactive.

As to `CCN1CCN(CC(O)COc2ccc3c(C)cc(=O)oc3c2)CC1` (centres undefined), the outcome was inactive.

Turning to `COc1ccc(CCN(C)C(=O)c2ccc(S(=O)(=O)Nc3ccccc3C)cc2)cc1OC`, the call was inactive.

For `Nc1nonc1-n1nnc(C(=O)N/N=C/c2cccc(Cl)c2)c1CSc1ccc(Cl)cc1`, the compound was called inactive.

For the compound `CCOC(=O)C[C@H]1c2ccccc2S(=O)(=O)N1Cc1cc(OC)c(OC)c(OC)c1`, the result was inactive.

On to `Cc1cc(N2CCN(C(c3ccccc3)c3ccccc3)CC2)n2ncnc2n1`, for which the compound was classed as inactive.

In the case of `CCNC(=S)NNC(=O)CCn1cc(C)cn1`, the compound was classed as inactive.

For the compound `CC(C)CNC(=O)Nc1ccc(F)c(Cl)c1`, the outcome was inactive.

With `NS(=O)(=O)c1ccc(NC(=O)/C=C/c2cn(-c3ccccc3)nc2-c2cccc(Cl)c2)cc1`, the result was inactive.

On to `CC(=O)c1ccc(-c2ccc(C(=O)N3CCC(C(N)=O)CC3)o2)cc1`, for which the outcome was inactive.

These data come from PubChem BioAssay AID588849 (Broad Institute, 2011).
